Publication PMC7862700, “An all-to-all approach to the identification of sequence-specific readers for epigenetic DNA modifications on cytosine”

How the values were obtained:
Experiment in all cases: DAPPL (digital affinity profiling via proximity ligation, sequencing); 10 mM Tris-HCl pH 7.5, 50 mM NaCl, 1 mM DTT, 4% glycerol, room temperature, 30 min; GST-TFs on glutathione beads, 16-mer random dsDNA library, 0.1% formaldehyde crosslink after washing; high values mean tight binding
FLI1 = target: T1, FLI1 (Homo sapiens, UniProt Q01543 1-452); details: protein: recombinant; tags: N-terminal GST; dsDNA, one strand shown
T1 sequence: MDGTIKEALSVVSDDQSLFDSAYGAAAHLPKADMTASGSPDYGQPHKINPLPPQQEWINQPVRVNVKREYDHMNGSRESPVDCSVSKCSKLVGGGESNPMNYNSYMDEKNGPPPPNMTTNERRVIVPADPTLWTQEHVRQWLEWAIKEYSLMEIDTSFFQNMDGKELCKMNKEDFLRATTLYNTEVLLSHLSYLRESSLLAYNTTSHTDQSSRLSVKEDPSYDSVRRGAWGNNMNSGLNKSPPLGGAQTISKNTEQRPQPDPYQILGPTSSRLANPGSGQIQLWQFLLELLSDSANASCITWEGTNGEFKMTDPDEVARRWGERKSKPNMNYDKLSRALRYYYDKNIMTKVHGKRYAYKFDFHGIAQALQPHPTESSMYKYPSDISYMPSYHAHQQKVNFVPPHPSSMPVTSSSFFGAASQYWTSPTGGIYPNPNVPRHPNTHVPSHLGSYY
Outline: (§1)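 Beads coated with glutathione captured GST-fused human transcription factors that had been expressed in yeast, and the factors were then given DNA barcodes and pooled with a tag-only sample. The pools were incubated with 200 nmole of a random double-stranded 16-mer DNA library in Tris/NaCl/DTT/glycerol buffer for 30 min at room temperature, washed, crosslinked with 0.1% formaldehyde and proximity-ligated with BsaI/T4 ligase at 37 °C for 1 h. PCR amplification and Illumina NextSeq500 sequencing came last. Binding signal is each hexamer's read frequency for a factor divided by its frequency for the tag-only sample.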

ELK1 = target: T2, ELK1 (Homo sapiens, UniProt P19419 1-428); details: protein: recombinant; tags: N-terminal GST; dsDNA, one strand shown
T2 sequence: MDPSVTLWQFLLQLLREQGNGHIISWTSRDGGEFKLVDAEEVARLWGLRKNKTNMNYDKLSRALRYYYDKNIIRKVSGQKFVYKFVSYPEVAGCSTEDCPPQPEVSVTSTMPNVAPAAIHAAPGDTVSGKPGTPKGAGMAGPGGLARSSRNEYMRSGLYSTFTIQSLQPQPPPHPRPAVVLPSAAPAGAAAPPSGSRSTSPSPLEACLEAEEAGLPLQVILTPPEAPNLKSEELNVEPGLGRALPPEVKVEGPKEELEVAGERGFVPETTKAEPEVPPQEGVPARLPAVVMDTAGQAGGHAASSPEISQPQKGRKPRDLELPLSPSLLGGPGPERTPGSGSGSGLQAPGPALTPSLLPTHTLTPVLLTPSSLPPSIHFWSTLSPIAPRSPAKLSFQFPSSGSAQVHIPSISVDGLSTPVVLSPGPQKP
Outline: as §1

GABPA = target: T3, GABPA (Homo sapiens, UniProt Q06546 1-454); details: protein: recombinant; tags: N-terminal GST; dsDNA, one strand shown
T3 sequence: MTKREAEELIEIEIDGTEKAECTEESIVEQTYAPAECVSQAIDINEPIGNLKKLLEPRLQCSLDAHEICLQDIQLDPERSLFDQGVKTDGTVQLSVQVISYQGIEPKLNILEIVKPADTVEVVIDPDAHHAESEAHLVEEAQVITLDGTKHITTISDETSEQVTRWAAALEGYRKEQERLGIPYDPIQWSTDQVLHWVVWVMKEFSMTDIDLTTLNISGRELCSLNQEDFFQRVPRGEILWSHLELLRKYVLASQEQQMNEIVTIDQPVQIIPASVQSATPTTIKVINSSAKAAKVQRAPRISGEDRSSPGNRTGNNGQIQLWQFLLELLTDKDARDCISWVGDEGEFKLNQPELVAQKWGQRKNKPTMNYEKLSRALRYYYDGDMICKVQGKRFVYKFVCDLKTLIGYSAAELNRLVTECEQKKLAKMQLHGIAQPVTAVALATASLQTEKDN
Outline: as §1

ERG = target: T4, ERG (Homo sapiens, UniProt P11308 1-479); details: protein: recombinant; tags: N-terminal GST; dsDNA, one strand shown
T4 sequence: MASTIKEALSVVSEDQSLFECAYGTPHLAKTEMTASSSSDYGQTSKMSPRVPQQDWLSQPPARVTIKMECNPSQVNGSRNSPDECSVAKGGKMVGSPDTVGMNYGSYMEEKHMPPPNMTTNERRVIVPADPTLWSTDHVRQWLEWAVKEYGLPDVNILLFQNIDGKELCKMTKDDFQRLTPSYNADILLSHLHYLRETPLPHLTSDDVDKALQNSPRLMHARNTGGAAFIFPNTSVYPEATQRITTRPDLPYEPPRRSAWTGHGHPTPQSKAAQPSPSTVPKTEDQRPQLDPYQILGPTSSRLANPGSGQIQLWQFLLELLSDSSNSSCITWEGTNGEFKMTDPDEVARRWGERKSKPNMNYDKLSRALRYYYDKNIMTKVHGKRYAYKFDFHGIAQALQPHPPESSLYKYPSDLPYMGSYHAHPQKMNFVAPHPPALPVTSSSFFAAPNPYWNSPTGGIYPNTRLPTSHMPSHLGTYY
Outline: as §1

ELF1 = ELF1 (Homo sapiens, UniProt P32519 1-619); details: protein: recombinant; tags: N-terminal GST; dsDNA, one strand shown
Outline: as §1

EHF = target: T5, EHF (Homo sapiens, UniProt Q9NZC4 1-300); details: protein: recombinant; tags: N-terminal GST; dsDNA, one strand shown
T5 sequence: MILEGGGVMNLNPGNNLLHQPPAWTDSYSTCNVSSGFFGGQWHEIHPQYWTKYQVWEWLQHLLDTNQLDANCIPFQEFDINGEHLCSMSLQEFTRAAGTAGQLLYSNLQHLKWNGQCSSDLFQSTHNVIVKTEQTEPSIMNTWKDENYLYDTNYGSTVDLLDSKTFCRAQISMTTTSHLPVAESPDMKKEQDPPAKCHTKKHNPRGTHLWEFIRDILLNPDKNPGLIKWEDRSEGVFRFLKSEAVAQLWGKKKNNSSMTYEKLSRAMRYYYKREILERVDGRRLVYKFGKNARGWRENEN
Outline: as §1

SPI1 = SPI1 (Homo sapiens, UniProt P17947 1-270); details: protein: recombinant; tags: N-terminal GST; dsDNA, one strand shown
Outline: as §1

SPIB = SPIB (Homo sapiens, UniProt Q01892 1-262); details: protein: recombinant; tags: N-terminal GST; dsDNA, one strand shown
Outline: as §1

ELK3 = target: T6, ELK3 (Homo sapiens, UniProt P41970 1-407); details: protein: recombinant; tags: N-terminal GST; dsDNA, one strand shown
T6 sequence: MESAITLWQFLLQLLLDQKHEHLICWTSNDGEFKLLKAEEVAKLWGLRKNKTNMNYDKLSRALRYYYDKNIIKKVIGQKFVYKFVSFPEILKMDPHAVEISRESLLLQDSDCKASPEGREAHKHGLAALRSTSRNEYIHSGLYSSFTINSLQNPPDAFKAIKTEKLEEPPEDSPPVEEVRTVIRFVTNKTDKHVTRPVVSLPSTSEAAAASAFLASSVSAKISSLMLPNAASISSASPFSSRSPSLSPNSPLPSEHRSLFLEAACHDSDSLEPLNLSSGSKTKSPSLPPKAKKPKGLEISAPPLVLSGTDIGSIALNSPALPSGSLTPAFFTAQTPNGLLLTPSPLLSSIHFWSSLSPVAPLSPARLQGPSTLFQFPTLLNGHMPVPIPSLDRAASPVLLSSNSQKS
Outline: as §1

FEV = target: T7, FEV (Homo sapiens, UniProt Q99581 1-238); details: protein: recombinant; tags: N-terminal GST; dsDNA, one strand shown
T7 sequence: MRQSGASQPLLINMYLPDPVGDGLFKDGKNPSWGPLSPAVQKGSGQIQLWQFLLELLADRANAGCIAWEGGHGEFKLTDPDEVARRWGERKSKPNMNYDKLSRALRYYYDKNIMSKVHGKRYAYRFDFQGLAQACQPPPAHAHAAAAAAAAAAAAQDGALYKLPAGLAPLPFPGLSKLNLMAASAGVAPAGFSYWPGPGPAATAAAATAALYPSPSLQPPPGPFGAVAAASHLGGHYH
Outline: as §1

ETV5 = ETV5 (Homo sapiens, UniProt P41161 1-510); details: protein: recombinant; tags: N-terminal GST; dsDNA, one strand shown
Outline: as §1

HSF1 = HSF1 (Homo sapiens, UniProt Q00613 1-529); details: protein: recombinant; tags: N-terminal GST; chain copies: 3; dsDNA, one strand shown
Outline: as §1

SPIC = target: T8, SPIC (Homo sapiens, UniProt Q8N5J4 1-248); details: protein: recombinant; tags: N-terminal GST; dsDNA, one strand shown
T8 sequence: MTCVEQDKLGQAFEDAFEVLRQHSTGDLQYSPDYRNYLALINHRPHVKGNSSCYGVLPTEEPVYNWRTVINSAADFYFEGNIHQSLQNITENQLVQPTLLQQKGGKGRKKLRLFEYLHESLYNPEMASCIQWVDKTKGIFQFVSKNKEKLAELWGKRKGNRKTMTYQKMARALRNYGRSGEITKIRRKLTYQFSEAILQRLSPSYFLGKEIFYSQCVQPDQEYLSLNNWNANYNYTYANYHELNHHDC
Outline: as §1

ELF4 = ELF4 (Homo sapiens, UniProt Q99607 1-663); details: protein: recombinant; tags: N-terminal GST; dsDNA, one strand shown
Outline: as §1

ELK4 = target: T9, ELK4 (Homo sapiens, UniProt P28324-2 1-405); details: protein: recombinant; tags: N-terminal GST; dsDNA, one strand shown
T9 sequence: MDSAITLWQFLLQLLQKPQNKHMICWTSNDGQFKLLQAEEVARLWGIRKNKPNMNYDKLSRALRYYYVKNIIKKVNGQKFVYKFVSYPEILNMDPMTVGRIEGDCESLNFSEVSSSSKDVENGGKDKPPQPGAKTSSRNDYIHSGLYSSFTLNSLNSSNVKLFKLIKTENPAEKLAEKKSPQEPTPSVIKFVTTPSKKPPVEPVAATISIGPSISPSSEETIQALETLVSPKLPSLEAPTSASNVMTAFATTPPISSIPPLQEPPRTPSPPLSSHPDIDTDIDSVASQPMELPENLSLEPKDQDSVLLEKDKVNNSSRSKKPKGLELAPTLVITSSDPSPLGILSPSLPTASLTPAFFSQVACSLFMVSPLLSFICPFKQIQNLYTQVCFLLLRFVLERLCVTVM
Outline: as §1

ETV2 = target: T10, ETV2 (Homo sapiens, UniProt O00321 1-342); details: protein: recombinant; tags: N-terminal GST; dsDNA, one strand shown
T10 sequence: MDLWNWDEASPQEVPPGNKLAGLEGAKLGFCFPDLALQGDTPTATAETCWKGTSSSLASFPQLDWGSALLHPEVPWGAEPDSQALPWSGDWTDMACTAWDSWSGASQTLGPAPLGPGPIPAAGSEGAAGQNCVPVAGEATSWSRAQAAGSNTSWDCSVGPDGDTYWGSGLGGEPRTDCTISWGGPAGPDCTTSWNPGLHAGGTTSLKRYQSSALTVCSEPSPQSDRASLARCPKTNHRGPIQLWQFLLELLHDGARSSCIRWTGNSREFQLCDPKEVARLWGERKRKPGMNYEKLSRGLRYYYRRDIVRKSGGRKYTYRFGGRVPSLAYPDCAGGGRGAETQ
Outline: as §1

ELF3 = target: T11, ELF3 (Homo sapiens, UniProt P78545 1-371); details: protein: recombinant; tags: N-terminal GST; dsDNA, one strand shown
T11 sequence: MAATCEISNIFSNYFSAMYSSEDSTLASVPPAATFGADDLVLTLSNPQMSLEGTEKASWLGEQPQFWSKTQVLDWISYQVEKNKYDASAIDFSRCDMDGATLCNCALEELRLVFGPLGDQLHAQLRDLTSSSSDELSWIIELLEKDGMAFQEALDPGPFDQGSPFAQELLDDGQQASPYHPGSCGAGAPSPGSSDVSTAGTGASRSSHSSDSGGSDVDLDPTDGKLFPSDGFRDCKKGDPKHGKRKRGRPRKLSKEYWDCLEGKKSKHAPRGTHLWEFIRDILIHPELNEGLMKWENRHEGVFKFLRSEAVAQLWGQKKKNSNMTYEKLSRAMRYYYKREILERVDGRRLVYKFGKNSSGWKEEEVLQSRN
Outline: as §1

CRX = CRX (Homo sapiens, UniProt O43186 1-299); details: protein: recombinant; tags: N-terminal GST; dsDNA, one strand shown
Outline: as §1

ETV1 = ETV1 (Homo sapiens, UniProt P50549 1-477); details: protein: recombinant; tags: N-terminal GST; dsDNA, one strand shown
Outline: as §1

Chain of ETV1 (P50549 whole entry): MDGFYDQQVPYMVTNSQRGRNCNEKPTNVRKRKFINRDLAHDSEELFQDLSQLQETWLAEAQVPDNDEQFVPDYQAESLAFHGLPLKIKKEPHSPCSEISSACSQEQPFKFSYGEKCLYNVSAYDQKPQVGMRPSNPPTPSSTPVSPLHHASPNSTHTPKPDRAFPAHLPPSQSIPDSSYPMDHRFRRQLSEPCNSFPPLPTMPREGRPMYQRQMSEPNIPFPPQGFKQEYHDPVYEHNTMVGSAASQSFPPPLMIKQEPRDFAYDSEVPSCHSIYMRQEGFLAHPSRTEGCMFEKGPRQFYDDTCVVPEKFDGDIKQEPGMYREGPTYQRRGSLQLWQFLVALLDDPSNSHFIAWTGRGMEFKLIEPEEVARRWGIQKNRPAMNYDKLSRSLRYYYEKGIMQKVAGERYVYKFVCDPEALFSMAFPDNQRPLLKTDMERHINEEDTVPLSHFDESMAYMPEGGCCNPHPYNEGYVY
Chain of ELF4 (Q99607 whole entry): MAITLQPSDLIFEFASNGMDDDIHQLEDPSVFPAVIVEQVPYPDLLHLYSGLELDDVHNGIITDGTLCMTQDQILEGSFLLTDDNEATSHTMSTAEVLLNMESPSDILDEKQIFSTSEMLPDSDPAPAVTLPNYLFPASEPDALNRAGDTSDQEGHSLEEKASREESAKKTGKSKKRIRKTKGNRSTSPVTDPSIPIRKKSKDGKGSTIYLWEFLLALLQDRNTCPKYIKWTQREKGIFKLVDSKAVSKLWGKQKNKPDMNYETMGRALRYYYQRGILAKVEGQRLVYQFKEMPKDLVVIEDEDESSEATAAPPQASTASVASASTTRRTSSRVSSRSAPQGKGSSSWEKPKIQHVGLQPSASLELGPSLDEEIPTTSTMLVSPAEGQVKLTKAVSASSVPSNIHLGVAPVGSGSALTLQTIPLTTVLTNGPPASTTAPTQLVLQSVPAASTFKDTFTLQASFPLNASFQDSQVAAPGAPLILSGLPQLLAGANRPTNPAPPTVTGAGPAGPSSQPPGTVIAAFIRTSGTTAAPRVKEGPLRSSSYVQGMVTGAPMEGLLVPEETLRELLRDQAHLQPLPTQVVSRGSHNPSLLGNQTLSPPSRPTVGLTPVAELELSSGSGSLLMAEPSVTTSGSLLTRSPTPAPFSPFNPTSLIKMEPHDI
Chain of HSF1 (Q00613 whole entry): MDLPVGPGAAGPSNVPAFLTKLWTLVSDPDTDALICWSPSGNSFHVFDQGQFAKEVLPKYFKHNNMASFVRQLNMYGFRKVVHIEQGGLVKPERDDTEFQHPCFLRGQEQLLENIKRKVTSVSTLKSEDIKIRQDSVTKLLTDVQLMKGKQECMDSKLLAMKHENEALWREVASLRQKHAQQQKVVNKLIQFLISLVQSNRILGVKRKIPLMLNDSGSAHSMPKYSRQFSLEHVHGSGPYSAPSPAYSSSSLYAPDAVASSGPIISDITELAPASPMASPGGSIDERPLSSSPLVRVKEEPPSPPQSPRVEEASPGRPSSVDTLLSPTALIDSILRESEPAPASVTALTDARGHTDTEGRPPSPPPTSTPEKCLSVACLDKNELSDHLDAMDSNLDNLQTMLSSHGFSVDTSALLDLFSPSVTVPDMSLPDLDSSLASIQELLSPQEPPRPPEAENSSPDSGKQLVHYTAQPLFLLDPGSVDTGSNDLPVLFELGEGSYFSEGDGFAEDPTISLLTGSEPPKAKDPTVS
Chain of ETV5 (P41161 whole entry): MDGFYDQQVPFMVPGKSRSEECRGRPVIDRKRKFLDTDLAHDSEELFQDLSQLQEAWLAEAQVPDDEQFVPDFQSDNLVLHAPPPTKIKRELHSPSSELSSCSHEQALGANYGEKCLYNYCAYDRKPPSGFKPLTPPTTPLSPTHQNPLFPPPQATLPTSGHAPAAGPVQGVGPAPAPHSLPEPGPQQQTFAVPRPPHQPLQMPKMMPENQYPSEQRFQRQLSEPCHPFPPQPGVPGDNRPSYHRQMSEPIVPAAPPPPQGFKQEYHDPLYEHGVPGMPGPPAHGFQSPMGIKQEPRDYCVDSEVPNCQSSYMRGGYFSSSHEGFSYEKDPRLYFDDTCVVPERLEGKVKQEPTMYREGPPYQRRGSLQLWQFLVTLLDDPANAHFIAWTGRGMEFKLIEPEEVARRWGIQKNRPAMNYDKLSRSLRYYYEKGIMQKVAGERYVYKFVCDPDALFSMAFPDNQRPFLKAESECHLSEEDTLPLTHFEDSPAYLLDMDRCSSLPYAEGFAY
Chain of CRX (O43186 whole entry): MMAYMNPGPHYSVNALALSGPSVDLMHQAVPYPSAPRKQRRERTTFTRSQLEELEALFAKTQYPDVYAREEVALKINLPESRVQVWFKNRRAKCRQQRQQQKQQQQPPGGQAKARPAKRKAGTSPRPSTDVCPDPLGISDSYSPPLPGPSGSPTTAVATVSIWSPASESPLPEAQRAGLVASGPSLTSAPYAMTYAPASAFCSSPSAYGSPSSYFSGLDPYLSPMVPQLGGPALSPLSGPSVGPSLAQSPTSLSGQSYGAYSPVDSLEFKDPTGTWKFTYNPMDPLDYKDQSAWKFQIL
Chain of SPIB (Q01892 whole entry): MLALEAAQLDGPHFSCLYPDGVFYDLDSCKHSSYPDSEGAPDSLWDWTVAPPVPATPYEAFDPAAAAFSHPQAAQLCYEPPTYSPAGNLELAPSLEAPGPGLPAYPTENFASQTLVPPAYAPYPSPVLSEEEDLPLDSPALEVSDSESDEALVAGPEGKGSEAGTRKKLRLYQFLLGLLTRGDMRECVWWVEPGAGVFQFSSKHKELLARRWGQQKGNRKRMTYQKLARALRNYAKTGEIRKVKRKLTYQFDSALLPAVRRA
Chain of ELF1 (P32519 whole entry): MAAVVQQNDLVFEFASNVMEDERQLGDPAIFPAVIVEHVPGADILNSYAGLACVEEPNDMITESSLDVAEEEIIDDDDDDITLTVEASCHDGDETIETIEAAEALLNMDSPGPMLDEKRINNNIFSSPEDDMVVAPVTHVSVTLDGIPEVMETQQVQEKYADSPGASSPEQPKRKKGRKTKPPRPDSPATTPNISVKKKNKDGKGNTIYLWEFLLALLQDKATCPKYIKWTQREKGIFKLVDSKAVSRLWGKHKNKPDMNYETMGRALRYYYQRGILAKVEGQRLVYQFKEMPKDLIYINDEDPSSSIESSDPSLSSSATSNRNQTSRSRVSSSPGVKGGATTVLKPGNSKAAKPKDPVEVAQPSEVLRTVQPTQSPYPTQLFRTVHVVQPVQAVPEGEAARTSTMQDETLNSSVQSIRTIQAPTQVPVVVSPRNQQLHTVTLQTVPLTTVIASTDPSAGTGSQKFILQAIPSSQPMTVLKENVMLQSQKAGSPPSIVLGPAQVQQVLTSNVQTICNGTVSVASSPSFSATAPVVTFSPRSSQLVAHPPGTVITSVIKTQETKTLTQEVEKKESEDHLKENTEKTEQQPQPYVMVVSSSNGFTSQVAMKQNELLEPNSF

In the case of CCTCCA, the binding signal (FLI1) is reported as 1.37 fold enrichment (6-mer frequency, TF over GST control), the binding signal (ELK1) is reported as 1.5 fold enrichment (6-mer frequency, TF over GST control) and the binding signal (GABPA) is reported as 1.23 fold enrichment (6-mer frequency, TF over GST control). For the same sequence, the binding signal (ERG) was 1.38 fold enrichment (6-mer frequency, TF over GST control), the binding signal (ELF1) was 1.37 fold enrichment (6-mer frequency, TF over GST control) and the binding signal (EHF) was 1.33 fold enrichment (6-mer frequency, TF over GST control). The binding signal (SPI1) was 1.28 fold enrichment (6-mer frequency, TF over GST control), the binding signal (SPIB) was 1.3 fold enrichment (6-mer frequency, TF over GST control) and the binding signal (ELK3) was 1.37 fold enrichment (6-mer frequency, TF over GST control). For the same sequence, the binding signal (FEV) was 1.31 fold enrichment (6-mer frequency, TF over GST control), the binding signal (ETV5) was 1.34 fold enrichment (6-mer frequency, TF over GST control) and the binding signal (HSF1) was 1.29 fold enrichment (6-mer frequency, TF over GST control). For the same sequence, the binding signal (SPIC) was 1.34 fold enrichment (6-mer frequency, TF over GST control), the binding signal (ELF4) was 1.38 fold enrichment (6-mer frequency, TF over GST control) and the binding signal (ELK4) was 1.47 fold enrichment (6-mer frequency, TF over GST control). For the same sequence, the binding signal (ETV2) was 1.43 fold enrichment (6-mer frequency, TF over GST control), the binding signal (ELF3) was 1.02 fold enrichment (6-mer frequency, TF over GST control) and the binding signal (CRX) was 1.12 fold enrichment (6-mer frequency, TF over GST control). The binding signal (ETV1) was 1.36 fold enrichment (6-mer frequency, TF over GST control).
